Results taken from PubChem BioAssay (EPA / NIEHS).
Records with an inconclusive call do not appear. Activity calls are given as the source filed them. How the source made its calls, unless noted: active means hit-call score of the fitted dose curve at least 0.9, where 1 is the maximum; inconclusive means response in the unintended direction; inactive means score below 0.9.

Columns and labels:
[1] = biological target: human Peroxisome Proliferator-activated Receptor alpha (PPARa), PPARA (gene 5465) (UniProt Q07869); test: ATG_PPARa_TRANS: Attagene TRANS-FACTORIAL HepG2 Assay for human Peroxisome Proliferator-activated Receptor alpha (PPARa) (AID 2283001)
Outline: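 HepG2 cells transiently transfected with multiplexed GAL4-UAS reporters driven by exogenous chimeric NR-Gal4 proteins; reporter mRNA measured after 24 h dosing. Read-out by RT-PCR, 6-FAM labelling, HpaI digestion and capillary electrophoresis; gain of signal versus DMSO.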

[2] = biological target: human Peroxisome Proliferator-activated Receptor delta (PPARd), PPARD (gene 5467) (UniProt Q03181); test: ATG_PPARd_TRANS: Attagene TRANS-FACTORIAL HepG2 Assay for human Peroxisome Proliferator-activated Receptor delta (PPARd) (AID 2283002)
Outline: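 HepG2 cells transiently transfected with GAL4-UAS multiplexed reporter units driven by exogenous chimeric NR-GAL4 proteins; 24 h compound exposure. Reporter mRNA measured by RT-PCR, 6-FAM primer extension, HpaI digestion and capillary electrophoresis; gain of signal fitted relative to DMSO.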

[3] = biological target: Nuclear receptor subfamily 1 group I member 2 (Homo sapiens) (UniProt O75469); test: ATG_PXR_TRANS: Attagene TRANS-FACTORIAL HepG2 Assay for human Pregnane X Receptor (PXR) (AID 2283008)
Outline: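 Read-out is fluorescence of labelled reporter cDNA fragments separated by capillary electrophoresis after RT-PCR and HpaI digestion. Source: HepG2 cells carrying PXR-GAL4/UAS reporter constructs, treated 24 h; activity fitted upward relative to DMSO.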

[4] = biological target: human RAR-related Orphan Receptor beta (RORb), RORB (gene 6096) (UniProt Q92753); test: ATG_RORb_TRANS: Attagene TRANS-FACTORIAL HepG2 Assay for human RAR-related Orphan Receptor beta (RORb) (AID 2283010)
Outline: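 Readout is reporter-gene mRNA induction, detected as fluorescence after RT-PCR and capillary electrophoresis, fitted for gain of signal against DMSO controls. Transiently transfected HepG2 liver cells carrying GAL4-UAS reporter constructs were treated for 24 hours.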

[5] = biological target: human RAR-related Orphan Receptor gamma (RORg), RORC (gene 6097) (UniProt P51449); test: ATG_RORg_TRANS: Attagene TRANS-FACTORIAL HepG2 Assay for human RAR-related Orphan Receptor gamma (RORg) (AID 2283011)
Outline: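 Activity is scored as increase in GAL4-UAS reporter mRNA over DMSO, detected by fluorescent RT-PCR and capillary electrophoresis in HepG2 cells transiently expressing a RORg-Gal4 chimera, 24 h after dosing.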

[6] = biological target: Retinoic acid receptor RXR-alpha (Homo sapiens) (UniProt P19793); test: ATG_RXRa_TRANS: Attagene TRANS-FACTORIAL HepG2 Assay for human Retinoid X Receptor alpha (RXRa) (AID 2283012)
Outline: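 Transient transfection of human HepG2 with multiple GAL4-UAS reporter constructs; 24 h compound exposure; total RNA isolated, reverse-transcribed, PCR-amplified, 6-FAM labelled, HpaI-cut, resolved by capillary electrophoresis. Positive-direction fit versus DMSO.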

[7] = biological target: human Thyroid Receptor alpha (THRa1), THRA (gene 7067) (UniProt P10827); test: ATG_THRa1_TRANS: Attagene TRANS-FACTORIAL HepG2 Assay for human Thyroid Receptor alpha (THRa1) (AID 2283014)
Outline: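 First, HepG2 cells receive multiple GAL4-UAS reporter units and the chimeric receptor. They are then dosed for 24 h, after which RNA is reverse-transcribed, amplified, labelled, HpaI-cut and sized by capillary electrophoresis; gain relative to DMSO is scored.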

[8] = read-out: Intercellular Adhesion Molecule 1 (ICAM1), ICAM1 (gene 3383); test: BSK_3C_ICAM1: BioMAP Diversity Plus: 3C Assay for Intercellular Adhesion Molecule 1 (ICAM1) Biomarker Activity (AID 2283003; active means hit-call score of the fitted dose curve at least 0.9, where 1 is the maximum; inactive means score below 0.9); conditions: primary human endothelial cells (HUVEC); actives raise or lower the signal
Outline: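 ICAM-1 levels measured by ELISA after HUVEC cultures in the 3C system had been dosed for 24 h. Gain or loss of signal relative to DMSO was fitted in both directions.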

[9] = BSK_3C_Proliferation: Cell Proliferation Assessment in the BioMAP Diversity Plus: 3C Assay (AID 2283006; active means hit-call score of the fitted dose curve at least 0.9, where 1 is the maximum; inactive means score below 0.9;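 further: potency may reflect either rise or fall in cell number versus DMSO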); conditions: primary human endothelial cells (HUVEC)
Outline: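 Read-out is total protein by SRB absorbance at 560 nm, taken as a proxy for relative cell number. Primary human umbilical vein endothelium cultured below confluence was dosed for 48 h, TCA-fixed and SRB-stained; curves were fitted bidirectionally versus DMSO.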

[10] = biological target: Peroxisome proliferator-activated receptor gamma (Homo sapiens) (UniProt P37231); test: ATG_PPARg_TRANS: Attagene TRANS-FACTORIAL HepG2 Assay for human Peroxisome Proliferator-activated Receptor-gamma (PPARg) (AID 2283007)
Outline: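 Endpoint reflects upward reporter mRNA change versus DMSO controls. Setup: transiently transfected HepG2, GAL4-UAS reporters driven by chimeric NR-Gal4, 24 h incubation, RT-PCR with capillary electrophoresis read-out.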

[11] = biological target: human Retinoid X Receptor beta (RXRb), RXRB (gene 6257) (UniProt P28702); test: ATG_RXRb_TRANS: Attagene TRANS-FACTORIAL HepG2 Assay for human Retinoid X Receptor beta (RXRb) (AID 2283013)
Outline: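 Transfect HepG2 with GAL4-UAS multi-reporter constructs (chimeric NR-Gal4, TRANS format); dose compound 24 h; isolate RNA, RT-PCR, FAM primer extension, HpaI digest; quantify by capillary electrophoresis; positive direction vs DMSO.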

[12] = read-out: Interleukin-1 alpha (IL1a), IL1A (gene 3552); test: BSK_BE3C_IL1a: BioMAP Diversity Plus: BE3C Assay for Interleukin-1 alpha (IL1a) Biomarker Activity (AID 2283016; active means hit-call score of the fitted dose curve at least 0.9, where 1 is the maximum; inactive means score below 0.9); conditions: primary human bronchial epithelial cells; actives raise or lower the signal
Outline: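 BE3C primary human bronchial epithelium; cpd 24 h; IL-1a by ELISA; bidirectional fit vs DMSO; parallel SRB (0.1% SRB, 10% TCA fix, 560 nm) for cytotoxicity.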

[13] = read-out: Monocyte Chemoattractant Protein-1 (MCP1), CCL2 (gene 6347); test: BSK_3C_MCP1: BioMAP Diversity Plus: 3C Assay for Monocyte Chemoattractant Protein-1 (MCP1) Biomarker Activity (AID 2283017; active means hit-call score of the fitted dose curve at least 0.9, where 1 is the maximum; inactive means score below 0.9); conditions: primary human endothelial cells (HUVEC); actives raise or lower the signal
Outline: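 Endothelial cells from human umbilical vein are dosed with chemical, cultured 24 h, then assayed for MCP-1 by ELISA; both increases and decreases are modelled against DMSO controls.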

[14] = read-out: Monocyte Chemoattractant Protein-1 (MCP1), CCL2 (gene 6347); test: BSK_4H_MCP1: BioMAP Diversity Plus: 4H Assay for Monocyte Chemoattractant Protein-1 (MCP1) Biomarker Activity (AID 2283018; active means hit-call score of the fitted dose curve at least 0.9, where 1 is the maximum; inactive means score below 0.9); conditions: primary human endothelial cells (HUVEC); actives raise or lower the signal
Outline: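 ELISA read-out of MCP-1 from human vascular endothelial primary cells taken at 24 hours after compound exposure. Activity was fitted in both directions relative to DMSO, which served as negative control.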

[15] = read-out: Human Leukocyte Antigen - DR isotype (HLADR), HLA-DRA (gene 3122); test: BSK_3C_HLADR: BioMAP Diversity Plus: 3C Assay for Human Leukocyte Antigen - DR isotype (HLADR) Biomarker Activity (AID 2283019; active means hit-call score of the fitted dose curve at least 0.9, where 1 is the maximum; inactive means score below 0.9;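 further: ELISA of cell-surface HLA-DR on HUVEC 24 h after dosing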); conditions: primary human endothelial cells (HUVEC); actives raise or lower the signal
Outline: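 Endothelial cells from human umbilical vein are treated with test chemical; after 24 h, HLA-DR levels are measured by ELISA. Data are fitted in both directions using DMSO as the baseline.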

[16] = read-out: Interleukin-8 (IL8), CXCL8 (gene 3576); test: BSK_3C_IL8: BioMAP Diversity Plus: 3C Assay for Interleukin-8 (IL8) Biomarker Activity (AID 2283020; active means hit-call score of the fitted dose curve at least 0.9, where 1 is the maximum; inactive means score below 0.9); conditions: primary human endothelial cells (HUVEC); actives raise or lower the signal
Outline: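 ELISA read-out of IL-8 from human umbilical vein endothelium, measured 24 h after chemical dosing. Activity is expressed relative to DMSO negative control, with both increases and decreases fitted.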

[17] = read-out: Monokine induced gamma interferon (MIG), CXCL9 (gene 4283); test: BSK_3C_MIG: BioMAP Diversity Plus: 3C Assay for Monokine induced gamma interferon (MIG) Biomarker Activity (AID 2283021; active means hit-call score of the fitted dose curve at least 0.9, where 1 is the maximum; inactive means score below 0.9); conditions: primary human endothelial cells (HUVEC); actives raise or lower the signal
Outline: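 Read-out is ELISA detection of MIG on human umbilical vein endothelial cells, taken 24 h after dosing. Gain or loss of signal was scored relative to DMSO controls using bidirectional curve fitting.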

[18] = biological target: human Retinoic Acid Receptor beta (RARb), RARB (gene 5915) (UniProt P10826); test: ATG_RARb_TRANS: Attagene TRANS-FACTORIAL HepG2 Assay for human Retinoic Acid Receptor beta (AID 2283004)
Outline: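 HepG2, transient MRTU transfection, NR–Gal4 chimera, 24 h treatment; RT-PCR plus CE fluorescence detection of reporter mRNA; gain of signal vs DMSO.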

Sequence of human RAR-related Orphan Receptor beta (RORb), RORB (gene 6096) (Q92753 whole entry, looked up, the tested form may be a part): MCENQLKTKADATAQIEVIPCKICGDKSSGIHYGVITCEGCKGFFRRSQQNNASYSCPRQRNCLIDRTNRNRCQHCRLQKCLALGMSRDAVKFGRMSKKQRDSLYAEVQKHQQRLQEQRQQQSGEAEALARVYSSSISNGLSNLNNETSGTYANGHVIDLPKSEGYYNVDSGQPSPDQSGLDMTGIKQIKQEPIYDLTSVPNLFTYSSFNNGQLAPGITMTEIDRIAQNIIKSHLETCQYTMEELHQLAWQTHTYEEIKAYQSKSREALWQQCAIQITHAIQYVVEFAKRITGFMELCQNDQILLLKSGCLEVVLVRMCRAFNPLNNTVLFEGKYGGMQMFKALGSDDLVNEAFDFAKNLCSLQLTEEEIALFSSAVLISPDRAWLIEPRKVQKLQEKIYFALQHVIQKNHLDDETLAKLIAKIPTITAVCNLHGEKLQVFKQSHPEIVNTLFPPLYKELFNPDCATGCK
Sequence of human Retinoid X Receptor beta (RXRb), RXRB (gene 6257) (P28702 whole entry, looked up, the tested form may be a part): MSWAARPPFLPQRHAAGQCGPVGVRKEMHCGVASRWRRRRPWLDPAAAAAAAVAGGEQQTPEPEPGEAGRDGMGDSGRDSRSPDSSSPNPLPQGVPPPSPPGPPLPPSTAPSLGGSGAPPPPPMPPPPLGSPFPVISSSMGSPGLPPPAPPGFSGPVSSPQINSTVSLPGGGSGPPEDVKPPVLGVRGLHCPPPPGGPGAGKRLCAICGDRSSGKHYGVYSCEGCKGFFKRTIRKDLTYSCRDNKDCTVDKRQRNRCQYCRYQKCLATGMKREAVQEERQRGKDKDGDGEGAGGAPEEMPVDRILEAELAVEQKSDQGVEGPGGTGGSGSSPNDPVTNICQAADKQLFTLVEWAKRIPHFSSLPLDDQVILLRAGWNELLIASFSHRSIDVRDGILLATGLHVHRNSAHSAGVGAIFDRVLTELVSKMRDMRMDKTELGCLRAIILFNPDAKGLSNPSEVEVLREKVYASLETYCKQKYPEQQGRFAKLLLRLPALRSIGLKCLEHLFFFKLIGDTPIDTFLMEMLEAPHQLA
Sequence of human Thyroid Receptor alpha (THRa1), THRA (gene 7067) (P10827 whole entry, looked up, the tested form may be a part): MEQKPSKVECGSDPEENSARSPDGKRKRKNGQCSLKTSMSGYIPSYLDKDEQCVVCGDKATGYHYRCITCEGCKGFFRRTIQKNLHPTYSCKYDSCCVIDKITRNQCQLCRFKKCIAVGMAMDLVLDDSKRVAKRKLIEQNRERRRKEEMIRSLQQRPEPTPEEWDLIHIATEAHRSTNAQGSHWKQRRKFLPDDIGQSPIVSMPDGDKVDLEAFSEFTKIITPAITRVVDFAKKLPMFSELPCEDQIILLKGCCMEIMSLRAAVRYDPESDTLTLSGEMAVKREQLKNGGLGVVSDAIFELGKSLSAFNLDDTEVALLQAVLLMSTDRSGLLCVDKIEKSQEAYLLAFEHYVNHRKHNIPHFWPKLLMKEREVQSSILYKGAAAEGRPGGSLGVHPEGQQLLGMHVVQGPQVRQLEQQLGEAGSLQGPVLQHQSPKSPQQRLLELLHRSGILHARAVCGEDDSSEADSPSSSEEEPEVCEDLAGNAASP
Sequence of human RAR-related Orphan Receptor gamma (RORg), RORC (gene 6097) (P51449 whole entry, looked up, the tested form may be a part): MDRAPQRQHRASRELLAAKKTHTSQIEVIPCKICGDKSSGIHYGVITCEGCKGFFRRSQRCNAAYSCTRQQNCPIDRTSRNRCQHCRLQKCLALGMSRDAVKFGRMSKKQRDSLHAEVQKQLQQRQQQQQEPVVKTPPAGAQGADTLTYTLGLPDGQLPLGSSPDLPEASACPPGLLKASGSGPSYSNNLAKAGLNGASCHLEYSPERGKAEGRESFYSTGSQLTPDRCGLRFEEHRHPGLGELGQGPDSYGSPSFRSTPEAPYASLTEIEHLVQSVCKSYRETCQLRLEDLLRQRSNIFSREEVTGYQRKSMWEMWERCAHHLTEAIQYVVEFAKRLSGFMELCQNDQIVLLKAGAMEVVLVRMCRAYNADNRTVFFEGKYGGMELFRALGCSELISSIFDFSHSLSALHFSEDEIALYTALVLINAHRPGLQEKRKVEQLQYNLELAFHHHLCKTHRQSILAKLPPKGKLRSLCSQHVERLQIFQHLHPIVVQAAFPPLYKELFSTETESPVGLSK
Sequence of Peroxisome proliferator-activated receptor gamma (Homo sapiens) (P37231 whole entry, looked up, the tested form may be a part): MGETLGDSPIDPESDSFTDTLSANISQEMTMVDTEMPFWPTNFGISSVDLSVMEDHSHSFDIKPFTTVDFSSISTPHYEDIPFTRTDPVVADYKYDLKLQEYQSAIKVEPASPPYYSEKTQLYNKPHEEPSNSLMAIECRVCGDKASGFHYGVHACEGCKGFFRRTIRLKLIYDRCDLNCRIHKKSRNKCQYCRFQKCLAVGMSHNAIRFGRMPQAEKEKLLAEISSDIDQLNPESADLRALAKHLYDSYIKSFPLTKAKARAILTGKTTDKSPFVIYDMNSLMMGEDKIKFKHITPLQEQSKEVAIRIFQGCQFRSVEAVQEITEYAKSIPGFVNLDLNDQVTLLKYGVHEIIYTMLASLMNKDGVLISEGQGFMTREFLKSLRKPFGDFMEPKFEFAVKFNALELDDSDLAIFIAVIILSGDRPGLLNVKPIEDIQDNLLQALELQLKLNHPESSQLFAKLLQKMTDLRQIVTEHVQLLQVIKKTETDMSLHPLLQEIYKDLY
Sequence of Retinoic acid receptor RXR-alpha (Homo sapiens) (P19793 whole entry, looked up, the tested form may be a part): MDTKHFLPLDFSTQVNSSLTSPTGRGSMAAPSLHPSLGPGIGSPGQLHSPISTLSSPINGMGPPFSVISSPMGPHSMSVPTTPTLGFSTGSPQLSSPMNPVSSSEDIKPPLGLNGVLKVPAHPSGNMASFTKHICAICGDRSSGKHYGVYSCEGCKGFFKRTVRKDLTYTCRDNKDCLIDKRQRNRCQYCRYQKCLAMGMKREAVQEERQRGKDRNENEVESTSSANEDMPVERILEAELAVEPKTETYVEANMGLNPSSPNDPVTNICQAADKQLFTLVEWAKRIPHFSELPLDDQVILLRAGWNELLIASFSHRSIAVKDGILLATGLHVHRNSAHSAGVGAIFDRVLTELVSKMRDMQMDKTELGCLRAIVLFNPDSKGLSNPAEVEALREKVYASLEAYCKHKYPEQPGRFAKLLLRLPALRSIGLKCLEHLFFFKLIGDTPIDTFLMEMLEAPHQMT
Sequence of Nuclear receptor subfamily 1 group I member 2 (Homo sapiens) (O75469 whole entry, looked up, the tested form may be a part): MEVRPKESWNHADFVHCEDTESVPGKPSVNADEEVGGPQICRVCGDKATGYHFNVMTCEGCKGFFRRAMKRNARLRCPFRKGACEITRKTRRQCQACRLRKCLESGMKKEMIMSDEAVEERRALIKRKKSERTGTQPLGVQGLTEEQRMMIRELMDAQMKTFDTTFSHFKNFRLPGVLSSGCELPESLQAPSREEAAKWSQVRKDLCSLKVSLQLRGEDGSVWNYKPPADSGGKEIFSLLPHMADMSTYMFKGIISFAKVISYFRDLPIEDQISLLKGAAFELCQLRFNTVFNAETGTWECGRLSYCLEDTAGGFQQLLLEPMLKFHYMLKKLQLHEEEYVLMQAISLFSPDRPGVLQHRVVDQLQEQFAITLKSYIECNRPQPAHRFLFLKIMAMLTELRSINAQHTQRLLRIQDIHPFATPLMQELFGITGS
Sequence of human Peroxisome Proliferator-activated Receptor alpha (PPARa), PPARA (gene 5465) (Q07869 whole entry, looked up, the tested form may be a part): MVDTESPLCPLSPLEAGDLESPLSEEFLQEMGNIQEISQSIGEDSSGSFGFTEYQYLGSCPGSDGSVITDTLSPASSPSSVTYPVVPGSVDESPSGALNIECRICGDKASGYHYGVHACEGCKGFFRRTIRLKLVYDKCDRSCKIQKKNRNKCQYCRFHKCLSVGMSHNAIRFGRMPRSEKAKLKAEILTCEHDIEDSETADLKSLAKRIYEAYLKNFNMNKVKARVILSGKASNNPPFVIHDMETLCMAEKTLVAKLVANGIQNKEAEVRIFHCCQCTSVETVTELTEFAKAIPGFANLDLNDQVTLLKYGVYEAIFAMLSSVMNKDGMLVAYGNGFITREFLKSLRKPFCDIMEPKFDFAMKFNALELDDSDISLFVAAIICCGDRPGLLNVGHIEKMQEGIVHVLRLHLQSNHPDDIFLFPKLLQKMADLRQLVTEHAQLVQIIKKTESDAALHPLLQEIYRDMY
Sequence of human Peroxisome Proliferator-activated Receptor delta (PPARd), PPARD (gene 5467) (Q03181 whole entry, looked up, the tested form may be a part): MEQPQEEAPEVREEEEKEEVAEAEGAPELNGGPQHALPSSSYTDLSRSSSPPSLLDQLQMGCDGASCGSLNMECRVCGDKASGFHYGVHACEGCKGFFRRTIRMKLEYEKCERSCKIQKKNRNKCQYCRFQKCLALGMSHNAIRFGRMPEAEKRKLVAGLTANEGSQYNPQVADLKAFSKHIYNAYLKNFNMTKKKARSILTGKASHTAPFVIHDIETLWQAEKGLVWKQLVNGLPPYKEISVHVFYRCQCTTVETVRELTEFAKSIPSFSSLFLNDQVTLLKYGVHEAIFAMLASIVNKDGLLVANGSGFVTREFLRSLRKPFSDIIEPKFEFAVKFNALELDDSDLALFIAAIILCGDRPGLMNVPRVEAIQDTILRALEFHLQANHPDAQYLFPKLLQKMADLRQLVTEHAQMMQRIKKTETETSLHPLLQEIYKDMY
Sequence of human Retinoic Acid Receptor beta (RARb), RARB (gene 5915) (P10826 whole entry, looked up, the tested form may be a part): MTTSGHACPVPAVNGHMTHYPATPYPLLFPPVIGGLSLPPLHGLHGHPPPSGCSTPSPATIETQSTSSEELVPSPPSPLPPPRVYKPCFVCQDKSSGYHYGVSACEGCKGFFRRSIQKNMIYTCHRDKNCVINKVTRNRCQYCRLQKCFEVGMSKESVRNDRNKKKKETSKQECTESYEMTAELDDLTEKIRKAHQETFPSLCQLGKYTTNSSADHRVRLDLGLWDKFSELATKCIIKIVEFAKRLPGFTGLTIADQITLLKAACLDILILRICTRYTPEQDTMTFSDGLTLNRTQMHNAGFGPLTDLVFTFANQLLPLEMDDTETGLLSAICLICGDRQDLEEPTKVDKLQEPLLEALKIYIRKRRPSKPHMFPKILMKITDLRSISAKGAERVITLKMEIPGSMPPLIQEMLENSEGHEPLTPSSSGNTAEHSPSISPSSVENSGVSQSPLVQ

**Q.** For CC1=CCC(O)(C(C)C)CC1 (stereo unspecified), which outcome [1] is on record?
**A.** inactive

**Q.** What about the outcome [2] of the same molecule?
**A.** inactive

**Q.** And the outcome [3]?
**A.** inactive

**Q.** What about the outcome [4] of the same molecule?
**A.** inactive

**Q.** What about the outcome [5] of the same molecule?
**A.** inactive

**Q.** What about the outcome [6] of the same molecule?
**A.** inactive

**Q.** And the outcome [7]?
**A.** inactive

**Q.** With O=C(O)C[C@H](O)C[C@H](O)/C=C/c1c(C2CC2)nc2ccccc2c1-c1ccc(F)cc1 as the molecule, how does the outcome [1] read?
**A.** inactive

**Q.** What about the outcome [8] of the same molecule?
**A.** inactive

**Q.** And the AC50 [9]?
**A.** 1950 nM (active)

**Q.** And the AC50 [10]?
**A.** 20200 nM (active)

**Q.** What about the outcome [3] of the same molecule?
**A.** inactive

**Q.** What about the outcome [4] of the same molecule?
**A.** inactive

**Q.** What about the outcome [6] of the same molecule?
**A.** inactive

**Q.** What about the outcome [11] of the same molecule?
**A.** inactive

**Q.** What about the outcome [7] of the same molecule?
**A.** inactive

**Q.** What about the AC50 [12] of the same molecule?
**A.** 1430 nM (active)

**Q.** And the outcome [13]?
**A.** inactive

**Q.** And the AC50 [14]?
**A.** 551 nM (active)

**Q.** And the outcome [15]?
**A.** inactive

**Q.** And the outcome [16]?
**A.** inactive

**Q.** What about the outcome [17] of the same molecule?
**A.** inactive

**Q.** For CC(C)C[C@H]1C(=O)N2CCC[C@H]2[C@]2(O)O[C@](NC(=O)[C@@H]3C=C4c5cccc6[nH]c(Br)c(c56)C[C@H]4N(C)C3)(C(C)C)C(=O)N12, which outcome [1] is on record?
**A.** inactive

**Q.** And the outcome [18]?
**A.** inactive

**Q.** What about the outcome [10] of the same molecule?
**A.** inactive

**Q.** What about the AC50 [3] of the same molecule?
**A.** 505 nM (active)

**Q.** And the outcome [5]?
**A.** inactive

**Q.** With CCc1ccc(C=O)cc1 as the molecule, how does the outcome [1] read?
**A.** inactive

**Q.** And the outcome [10]?
**A.** inactive

**Q.** And the outcome [3]?
**A.** inactive

**Q.** And the outcome [4]?
**A.** inactive

**Q.** And the outcome [6]?
**A.** inactive

**Q.** What about the outcome [11] of the same molecule?
**A.** inactive

**Q.** Which results are given for CC(C)(C#N)c1cc(Cn2cncn2)cc(C(C)(C)C#N)c1?
**A.** outcome [1]: inactive; outcome [10]: inactive; outcome [3]: inactive; outcome [11]: inactive

**Q.** For O=C(O)CCSCCC(=O)O, which outcome [1] is on record?
**A.** inactive

**Q.** And the outcome [10]?
**A.** inactive

**Q.** What about the outcome [3] of the same molecule?
**A.** inactive

**Q.** And the outcome [5]?
**A.** inactive

**Q.** And the outcome [6]?
**A.** inactive

**Q.** What about the outcome [11] of the same molecule?
**A.** inactive

**Q.** What does the source list for CCCC(=O)OCCC(C)CCC=C(C)C (stereo unspecified)?
**A.** outcome [1]: inactive; AC50 [10]: 31000 nM (active); outcome [3]: inactive; outcome [4]: inactive; outcome [5]: inactive; outcome [7]: inactive

**Q.** With Cc1ccc(C(C)C)cc1O as the molecule, how does the outcome [1] read?
**A.** inactive

**Q.** What about the outcome [10] of the same molecule?
**A.** inactive

**Q.** And the outcome [3]?
**A.** inactive

**Q.** What about the outcome [4] of the same molecule?
**A.** inactive

**Q.** What about the outcome [5] of the same molecule?
**A.** inactive

**Q.** What about the AC50 [11] of the same molecule?
**A.** 100000 nM (active)

**Q.** What about the outcome [7] of the same molecule?
**A.** inactive
